In assay [1] the target is Rap guanine nucleotide exchange factor 3 (Homo sapiens) (UniProt O95398). The assay can be described thus: Confirmatory qHTS for antagonist of cAMP-regulated guanine nucleotide exchange factor 3 (EPAC1) (AID 1645880). Also: nearly all actives have a fitted effect of over 55% in size. Also: potency is read from the fitted curve at half-maximal effect. Particulars: EPAC1 Rap1B-BODIPY-GDP exchange, fluorescence; series mostly up to 115 µM. The method, boiled down:
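Nucleotide exchange uses 100 nM EPAC1, 250 nM RAP1B-BODIPY-GDP and 50 uM GDP, with compounds in a concentration-titration series. After 5 min at room temperature, fluorescence (480 nm ex/540 nm em) is read every 5 min for 30 min. Data are normalized to control ATA and DMSO.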
(qHTS replaces the single test concentration by a dilution series.)

Assay [2] shares this target. As to the kind of experiment: Confirmatory qHTS for agonist of cAMP-regulated guanine nucleotide exchange factor 3 (EPAC1) (AID 1645881).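 Also: EPAC1 catalysed release of BODIPY-GDP from Rap1B seen as fluorescence loss; 100% = effect of cAMP agonist control; nearly all actives have a fitted effect of over 75% in size.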 Particulars: EPAC1 Rap1B BODIPY-GDP exchange fluorescence; series mostly up to 154 µM.
Assay [3] concerns the target Rap guanine nucleotide exchange factor 4 (Homo sapiens) (UniProt Q8WZA2). The assay can be described thus: Confirmatory qHTS for agonist of cAMP-regulated guanine nucleotide exchange factor 4 (EPAC2) (AID 1645884).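 Also: nucleotide exchange releases bodipy-GDP from Rap1 and this lowers its fluorescence; % is scaled to controls: 0 for no effect and ±100 for the full control effect; nearly all actives have a fitted effect of over 65% in size.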 Particulars: EPAC2 GEF activity, Rap1B-BODIPY-GDP fluorescence; series mostly up to 154 µM.
The target is the same in assay [4]. The assay can be described thus: Confirmatory qHTS for antagonist of cAMP-regulated guanine nucleotide exchange factor 4 (EPAC2) (AID 1645885). Also: nearly all actives have a fitted effect of over 25% in size. Also: potency is read from the fitted curve at half-maximal effect. As to activity change, negative = inhibition: % is scaled to controls: 0 for no effect and ±100 for the full control effect. The settings on record: EPAC2 Rap1B-BODIPY-GDP exchange fluorescence, biochemical; series mostly up to 12.7 µM.
Assay [5] has as its target Rap guanine nucleotide exchange factor 3 (Homo sapiens) (UniProt O95398). The assay can be described thus: Counterscreen qHTS for antagonist of cAMP-regulated guanine nucleotide exchange factor 3 (EPAC1) (AID 1645888).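 Also: fluorescence loss as bound BODIPY-GDP is released from Rap1B; % of control where 0% means no effect.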 Particulars: Rap1B-BODIPY-GDP nucleotide exchange, fluorescence; series mostly up to 154 µM. The method, boiled down:
(§1)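 Rap1B-BODIPY-GDP 250 nM + GDP 50 uM; cpds 7-pt, final 9.74 nM–152 uM (activator mode) or from 7.32 nM upwards (inhibitor mode); RT; FI 480/540 nm at 5 and 30 min, then ± cAMP, reread.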
Background: The purpose of a counterscreen is to sort out artefacts and off-target activity.

The target is the same in assay [6]. The assay can be described thus: Counterscreen qHTS for agonist of cAMP-regulated guanine nucleotide exchange factor 3 (EPAC1) (AID 1645889). Also: nearly all actives have a fitted effect of over 40% in size. Also: potency is read from the fitted curve at half-maximal effect. As to activation: % of control where 0% means no effect. The settings on record: EPAC1 Rap1B-BODIPY-GDP exchange, fluorescence; series mostly up to 154 µM. An outline of the steps: as §1

Inconclusive results are not listed. A number with no mark means an inactive call. The source made the active and inactive calls. Calls follow the shape of the dose curve; as a rule, active = well fitted curve in the direction sought with a large enough effect; inconclusive = small, poorly fitted or top-dose-only effect, or another doubt; inactive = no such curve, though single readings can be large; an effect the other way counts as inactive or inconclusive.

The values below come from PubChem BioAssay (NCATS).

Rap guanine nucleotide exchange factor 3 (Homo sapiens), sequence (O95398 whole entry, looked up): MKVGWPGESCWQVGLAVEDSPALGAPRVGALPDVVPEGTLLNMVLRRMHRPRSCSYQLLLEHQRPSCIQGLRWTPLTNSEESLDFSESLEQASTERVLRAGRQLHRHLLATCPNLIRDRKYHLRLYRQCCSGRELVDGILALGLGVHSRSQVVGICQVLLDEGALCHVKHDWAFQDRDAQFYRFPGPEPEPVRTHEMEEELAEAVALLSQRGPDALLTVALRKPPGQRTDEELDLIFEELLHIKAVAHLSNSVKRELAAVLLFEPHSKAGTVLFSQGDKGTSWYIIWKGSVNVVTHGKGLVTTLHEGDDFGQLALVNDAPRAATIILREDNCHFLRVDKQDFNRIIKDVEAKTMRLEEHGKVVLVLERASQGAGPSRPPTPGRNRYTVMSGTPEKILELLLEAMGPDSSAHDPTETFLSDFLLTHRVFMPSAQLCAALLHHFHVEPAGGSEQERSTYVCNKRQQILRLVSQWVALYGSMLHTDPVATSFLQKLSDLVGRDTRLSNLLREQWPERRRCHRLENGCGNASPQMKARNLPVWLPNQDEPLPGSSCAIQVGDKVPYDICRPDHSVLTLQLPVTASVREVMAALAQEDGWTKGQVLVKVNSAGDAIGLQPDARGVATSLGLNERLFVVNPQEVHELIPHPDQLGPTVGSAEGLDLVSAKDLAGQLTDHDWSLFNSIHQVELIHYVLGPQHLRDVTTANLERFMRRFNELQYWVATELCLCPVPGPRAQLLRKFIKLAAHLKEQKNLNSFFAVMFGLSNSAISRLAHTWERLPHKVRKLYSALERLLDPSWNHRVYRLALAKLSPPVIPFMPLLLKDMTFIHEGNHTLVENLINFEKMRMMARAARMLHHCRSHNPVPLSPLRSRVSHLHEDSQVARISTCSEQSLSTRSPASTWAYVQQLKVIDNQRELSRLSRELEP
Rap guanine nucleotide exchange factor 4 (Homo sapiens), sequence (Q8WZA2 whole entry, looked up): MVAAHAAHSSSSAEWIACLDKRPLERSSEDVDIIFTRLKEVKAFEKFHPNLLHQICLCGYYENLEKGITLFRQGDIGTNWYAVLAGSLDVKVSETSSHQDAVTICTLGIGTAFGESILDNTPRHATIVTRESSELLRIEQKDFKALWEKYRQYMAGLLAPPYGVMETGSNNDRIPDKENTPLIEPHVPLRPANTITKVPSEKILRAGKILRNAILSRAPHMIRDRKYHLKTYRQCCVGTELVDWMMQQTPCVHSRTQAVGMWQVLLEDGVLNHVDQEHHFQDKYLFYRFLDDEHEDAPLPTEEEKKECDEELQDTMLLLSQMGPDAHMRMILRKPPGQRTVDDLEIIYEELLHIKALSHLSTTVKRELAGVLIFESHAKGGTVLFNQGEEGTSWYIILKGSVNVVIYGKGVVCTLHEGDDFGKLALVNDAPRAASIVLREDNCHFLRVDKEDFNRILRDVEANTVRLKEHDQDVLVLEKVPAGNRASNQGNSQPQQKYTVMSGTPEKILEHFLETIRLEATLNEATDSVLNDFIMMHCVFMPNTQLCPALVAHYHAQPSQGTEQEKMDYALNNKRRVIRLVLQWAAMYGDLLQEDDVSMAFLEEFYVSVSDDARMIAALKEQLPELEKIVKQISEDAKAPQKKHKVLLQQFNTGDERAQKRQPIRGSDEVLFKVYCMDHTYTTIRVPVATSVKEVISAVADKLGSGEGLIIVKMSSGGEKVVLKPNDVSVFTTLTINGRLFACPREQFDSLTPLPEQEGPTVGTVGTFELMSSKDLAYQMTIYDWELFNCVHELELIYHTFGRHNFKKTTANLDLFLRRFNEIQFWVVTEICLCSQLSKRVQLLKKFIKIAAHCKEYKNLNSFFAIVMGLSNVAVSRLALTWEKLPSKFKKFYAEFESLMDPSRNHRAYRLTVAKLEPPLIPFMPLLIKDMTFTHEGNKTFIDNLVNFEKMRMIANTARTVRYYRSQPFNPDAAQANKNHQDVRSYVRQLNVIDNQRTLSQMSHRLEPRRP

Regarding `COC(=O)CSc1nc2c(c(=O)n(C)c(=O)n2C)n1CCCc1ccccc1`, the Potency entry in assay [1], in assay [2] and in assay [4] was “inactive” throughout. Also, the activation in assay [3] is 4.31% [at 17.1 µM, percent relative to cAMP agonist control]; in assay [6], 0.96% [at 30.8 µM]. Moreover, in assay [5], the activity change, negative = inhibition was -3.64% [at 30.8 µM].

With `CCc1nc2c(OCc3ccc(OC(F)F)cc3)cccn2c1N(C)C(=O)c1ccc(OC)cc1`, the Potency entry in assay [1], in assay [2], in assay [3], in assay [4], in assay [5] and in assay [6] was “inactive” in each case.

For `COC(=O)c1cc(OC)nc2ccc(Br)cc12`, the Potency entry in assay [1], in assay [2], in assay [3], in assay [4], in assay [5] and in assay [6] was “inactive” throughout.

With `Cc1ccc(S(=O)(=O)/N=C2\C=C(Nc3cccc(C(=O)O)c3)C(=O)c3ccccc32)c(C)c1`, the Potency in assay [1] was 26.9 µM (active). Besides, the Potency entry in assay [2], in assay [3], in assay [4], in assay [5] and in assay [6] was “inactive” in each case.

Consider `CCCCC(Sc1nc2cc3c(cc2c(=O)n1CCCC(=O)NCc1ccc2c(c1)OCO2)OCO3)C(=O)OCC` (stereo unspecified), for which the Potency entry in assay [1], in assay [2], in assay [3], in assay [5] and in assay [6] was “inactive” each time. Besides, the outcome in assay [4] was “inactive [at 12.7 µM]”.

For the compound `Cc1[nH]c2ccccc2c1C(C[N+](=O)[O-])c1cccs1` (stereo unspecified), the Potency result in assay [1], in assay [2] and in assay [4] was “inactive” throughout. Moreover, the activation in assay [3] is 5.2% [at 17.1 µM, percent relative to cAMP agonist control]; in assay [6], 46.2% [at 30.8 µM]. Besides, the activity change, negative = inhibition in assay [5] was -10.6% [at 30.8 µM].

Take `O=C1C=C(N2CCOCC2)c2ccccc2C1=O`: in assay [1], the Potency is 39.8 µM (active). Moreover, the Potency entry in assay [2] and in assay [4] was “inactive” in each case. The activation in assay [3] was -3.17% [at 17.1 µM, percent relative to cAMP agonist control]; in assay [6], 26.3% [at 30.8 µM]. Moreover, the activity change, negative = inhibition in assay [5] was -11.6% [at 30.8 µM].

Turning to `C=CCc1c(C)c(C#N)c2nc3ccccc3n2c1N1CCCCC1`, the Potency result in assay [1], in assay [2], in assay [3], in assay [4], in assay [5] and in assay [6] was “inactive” each time.

As for `O=C(Cc1ccccc1)O/N=C1\CCCc2ccccc21`, the Potency result in assay [1], in assay [2], in assay [3], in assay [4], in assay [5] and in assay [6] was “inactive” in each case.

Turning to `Cc1nnnn1-c1ccc(CC(=O)O)cc1`, the Potency result in assay [1], in assay [2] and in assay [4] was “inactive” each time. Also, the activation in assay [3] was -2.24% [at 17.1 µM, percent relative to cAMP agonist control]; in assay [6], -1.16% [at 30.8 µM]. For the same compound, in assay [5], the activity change, negative = inhibition is -6.83% [at 30.8 µM].

Regarding `COC(=O)c1ccc(N2C(=O)CC(N3CCOCC3)C2=O)cc1` (stereo unspecified), the Potency entry in assay [1], in assay [2] and in assay [4] was “inactive” each time. Besides, the activation was 8.32% [at 17.1 µM, percent relative to cAMP agonist control] in assay [3] and 10.6% [at 30.8 µM] in assay [6]. In addition, in assay [5], the activity change, negative = inhibition was 6.34% [at 30.8 µM].

As for `CCCCC(=O)Nc1cccc(NC(=O)c2ccccc2Br)c1`, the Potency entry in assay [1], in assay [2], in assay [3], in assay [4], in assay [5] and in assay [6] was “inactive” throughout.

On to `CS/C(N)=N/N=C/c1c(O)ccc2ccccc12`, for which the Potency in assay [1] is 21.3 µM (active). Also, the Potency entry in assay [2], in assay [3], in assay [4], in assay [5] and in assay [6] was “inactive” throughout.

With `COc1cccc(-c2ccc(C#N)c(OC(=O)c3ccc(Cl)cc3)n2)c1`, the Potency entry in assay [1], in assay [2] and in assay [4] was “inactive” throughout. Besides, the activation was 0.578% [at 17.1 µM, percent relative to cAMP agonist control] in assay [3] and 3.51% [at 30.8 µM] in assay [6]. Further, in assay [5], the activity change, negative = inhibition is -4.63% [at 30.8 µM].

Regarding `COc1cccc(/C=C2\SC(=S)N(C(Cc3ccccc3)C(=O)O)C2=O)c1` (stereo unspecified), in assay [1], the Potency was 47.8 µM (active). For the same compound, the Potency result in assay [2], in assay [3], in assay [4], in assay [5] and in assay [6] was “inactive” each time.

In the case of `Cn1cc([C@]2(O)C(=O)Nc3ccc(F)cc32)c2ccccc21`, the Potency entry in assay [1], in assay [2] and in assay [4] was “inactive” in each case. The activation was -4.66% [at 17.1 µM, percent relative to cAMP agonist control] in assay [3] and 12.7% [at 30.8 µM] in assay [6]. Further, in assay [5], the activity change, negative = inhibition was -17.1% [at 30.8 µM].

As for `Cc1cc2ccccn2c1C(=O)c1ccc(Cl)cc1`, the Potency result in assay [1], in assay [2], in assay [3], in assay [4] and in assay [5] was “inactive” in each case. Also, the Potency in assay [6] is 0.141 µM (active).

In the case of `N#Cc1c(-c2ccccc2)nc(SCC(=O)Nc2ccc(OC(F)(F)Cl)cc2)[nH]c1=O`, the values for the Potency in assay [1] and in assay [4] were 67.5 µM (active) and 12 µM (active), respectively. The Potency result in assay [2], in assay [3], in assay [5] and in assay [6] was “inactive” each time.

For the compound `C=CCN(CC=C)Cc1cc(=O)oc2cc(OC)ccc12`, the Potency result in assay [1], in assay [2] and in assay [4] was “inactive” in each case. Further, the activation was 5.94% [at 17.1 µM, percent relative to cAMP agonist control] in assay [3] and -2.24% [at 30.8 µM] in assay [6]. Also, the activity change, negative = inhibition in assay [5] was -16% [at 30.8 µM].

Consider `Cc1c(CCC(=O)O)c(=O)oc2cc(OCc3ccc(Br)cc3)ccc12`, for which the Potency entry in assay [1], in assay [2], in assay [3], in assay [4], in assay [5] and in assay [6] was “inactive” in each case.

For `CCN(CC)c1ccc(C(=O)OCC(=O)NCC2CCCO2)cc1` (stereo unspecified), the Potency result in assay [1], in assay [2] and in assay [4] was “inactive” each time. The activation in assay [3] is 4.19% [at 17.1 µM, percent relative to cAMP agonist control]; in assay [6], 25.8% [at 30.8 µM]. Also, in assay [5], the activity change, negative = inhibition is -1.2% [at 30.8 µM].
